Test results as given in PubChem BioAssay (Tox21).
Records with an inconclusive call do not appear. Calls of active or inactive are those of the source. Unless noted, calls come from the whole dose curve; as a rule, active = well fitted curve in the direction sought with a large enough effect in the repeat runs; inconclusive = weak or mixed curves; inactive = no such curve, though single readings can be large; an effect the other way counts as inactive or inconclusive.

Tests used:
[1] = qHTS assay to identify small molecule agonists of the peroxisome proliferator-activated receptor delta (PPARd) signaling pathway - cell viability counter screen (AID 743211); note: nearly all actives have a fitted effect of over 55% in size
Procedure, shortened: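 Counter screen for cytotoxicity run in parallel with the PPARd reporter screen. Beta-lactamase reporter HEK293H cells exposed to compounds 17 h; ATP-based CellTiter-Glo luminescence quantified viability.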

[2] = molecular target: Peroxisome proliferator-activated receptor delta (Homo sapiens) (UniProt Q03181); assay: qHTS assay to identify small molecule agonists of the peroxisome proliferator-activated receptor delta (PPARd) signaling pathway (AID 743212; calls by dose curve)
Procedure, shortened: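 Steps: seed PPARd-bla HEK293H cells; incubate 5 h, 37 C, 5% CO2; add compounds in DMSO; incubate, 37 C; add LiveBLAzer B/G FRET substrate; hold 2 h at room temperature; measure fluorescence.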

[3] = qHTS assay to identify small molecule antagonists of the peroxisome proliferator-activated receptor delta (PPARd) signaling pathway - cell viability counter screen (AID 743213); note: nearly all actives have a fitted effect of over 50% in size
Procedure, shortened: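 PPARd-bla HEK293H cells (3000/well) got compound plus 300 nM L165041 agonist for 17 h at 37 C. Viability in the same wells came from CellTiter-Glo luminescence after 30 min at room temperature.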

[4] = molecular target: Peroxisome proliferator-activated receptor delta (Homo sapiens) (UniProt Q03181); assay: qHTS assay to identify small molecule antagonists of the peroxisome proliferator-activated receptor delta (PPARd) signaling pathway (AID 743215; active = well fitted inhibition curve with a large enough effect in the signal ratio in the repeat runs, not every such curve was filed as active; the % refers to the signal ratio;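 note: cells stimulated with agonist L165041 at 300 nM final during compound exposure; series mostly up to about 62 µM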)
Procedure, shortened: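 HEK293H GeneBLAzer PPARd UAS-bla reporter cells; cpd + L165041 300 nM final, 17 h 37 C; LiveBLAzer B/G FRET substrate 2 h RT; fluorescence intensity read-out. Antagonist mode.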

[5] = qHTS assay to identify small molecule agonists of the farnesoid-X-receptor (FXR) signaling pathway - cell viability counter screen (AID 743218); note: nearly all actives have a fitted effect of over 45% in size
Procedure, shortened: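 Luminescence from CellTiter-Glo, read after 30 min at RT, reports viability of GeneBLAzer FXR-UAS-bla HEK 293T cells treated 16 h with compounds in the wells used for the beta-lactamase reporter.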

[6] = qHTS assay to identify small molecule antagonists of the farnesoid-X-receptor (FXR) signaling pathway - cell viability counter screen (AID 743221; active = well fitted cell-killing curve with a large enough effect in the repeat runs, not every such curve was filed as active; note: nearly all actives have a fitted effect of over 50% in size)
Procedure, shortened: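 Multiplexed counter screen: viability of FXR-bla HEK 293T cells under agonist stimulation by chenodeoxycholic acid (50 uM, final) and test compound for 16 h at 37 C, measured by CellTiter-Glo luminescence in the reporter wells.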

[7] = molecular target: Vitamin D3 receptor (Homo sapiens) (UniProt P11473); assay: qHTS assay to identify small molecule agonists of the vitamin D receptor (VDR) signaling pathway (AID 743222; calls by dose curve)
Procedure, shortened: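 Beta-lactamase reporter readout (LiveBLAzer B/G FRET, 2 h RT) in VDR-bla cells after 16 h compound treatment at 37C, 5% CO2; cells pre-incubated 4 h before pin transfer of DMSO solutions.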

[8] = molecular target: Vitamin D3 receptor (Homo sapiens) (UniProt P11473); assay: qHTS assay to identify small molecule antagonists of the vitamin D receptor (VDR) signaling pathway (AID 743223; active = well fitted inhibition curve with a large enough effect in the signal ratio in the repeat runs, not every such curve was filed as active; the % refers to the signal ratio)
Procedure, shortened: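 Cells carrying a VDR-driven beta-lactamase reporter (VDR-bla) were co-treated with compound and 3 nM final 1alpha,25-dihydroxyvitamin D3 for 16 h at 37C; reporter activity was measured as FRET substrate fluorescence after 2 h at room temperature.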

[9] = molecular target: Bile acid receptor (Homo sapiens) (UniProt Q96RI1); assay: qHTS assay to identify small molecule antagonists of the farnesoid-X-receptor (FXR) signaling pathway (AID 743217; active = well fitted inhibition curve with a large enough effect in the signal ratio in the repeat runs, not every such curve was filed as active; the % refers to the signal ratio)
Procedure, shortened: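 Read-out: beta-lactamase FRET fluorescence (LiveBLAzer B/G substrate, 2 h, room temperature) in GeneBLAzer FXR-UAS-bla HEK 293T cells. Compounds were co-dosed with 50 uM chenodeoxycholic acid (final) and incubated 16 h at 37 °C.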

[10] = molecular target: Bile acid receptor (Homo sapiens) (UniProt Q96RI1); assay: qHTS assay to identify small molecule agonists of the farnesoid-X-receptor (FXR) signaling pathway (AID 743220; active = well fitted activation curve with a large enough effect in the signal ratio in the repeat runs, not every such curve was filed as active; the % refers to the signal ratio)
Procedure, shortened: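 FXR-UAS-bla HEK 293T cells carrying a UAS-driven beta-lactamase reporter were plated for 5 h at 37C/5% CO2, then exposed to DMSO-dissolved Tox21 10K compounds for 16 h at 37C. A LiveBLAzer B/G FRET substrate was loaded for 2 h at room temperature before fluorescence reading.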

Measured: Potency

Sequence of Peroxisome proliferator-activated receptor delta (Homo sapiens) (Q03181 whole entry, looked up): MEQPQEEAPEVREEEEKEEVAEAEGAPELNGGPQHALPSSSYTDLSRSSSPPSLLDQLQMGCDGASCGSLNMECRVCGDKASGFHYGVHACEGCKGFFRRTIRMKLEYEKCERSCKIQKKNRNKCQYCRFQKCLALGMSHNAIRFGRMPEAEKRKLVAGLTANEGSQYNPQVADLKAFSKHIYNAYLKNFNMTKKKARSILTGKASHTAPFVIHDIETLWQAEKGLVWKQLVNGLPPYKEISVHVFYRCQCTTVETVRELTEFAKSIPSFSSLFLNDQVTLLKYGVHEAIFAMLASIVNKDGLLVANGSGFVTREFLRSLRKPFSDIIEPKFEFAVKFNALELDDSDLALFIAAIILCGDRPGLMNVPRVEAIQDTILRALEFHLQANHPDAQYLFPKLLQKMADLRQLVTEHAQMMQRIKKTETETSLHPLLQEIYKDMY
Sequence of Bile acid receptor (Homo sapiens) (Q96RI1 whole entry, looked up): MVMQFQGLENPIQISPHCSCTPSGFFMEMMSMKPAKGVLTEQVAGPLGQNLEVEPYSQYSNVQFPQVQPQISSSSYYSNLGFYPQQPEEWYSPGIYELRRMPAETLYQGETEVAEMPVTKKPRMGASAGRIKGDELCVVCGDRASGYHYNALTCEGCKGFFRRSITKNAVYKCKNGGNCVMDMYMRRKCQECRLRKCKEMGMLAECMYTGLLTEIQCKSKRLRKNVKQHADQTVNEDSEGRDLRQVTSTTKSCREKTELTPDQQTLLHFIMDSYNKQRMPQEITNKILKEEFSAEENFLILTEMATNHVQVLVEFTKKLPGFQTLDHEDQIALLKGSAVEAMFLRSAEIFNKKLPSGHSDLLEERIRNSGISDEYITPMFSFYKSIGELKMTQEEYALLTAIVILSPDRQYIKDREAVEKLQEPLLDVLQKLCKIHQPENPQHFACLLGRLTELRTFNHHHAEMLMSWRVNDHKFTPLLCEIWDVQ
Sequence of Vitamin D3 receptor (Homo sapiens) (P11473 whole entry, looked up): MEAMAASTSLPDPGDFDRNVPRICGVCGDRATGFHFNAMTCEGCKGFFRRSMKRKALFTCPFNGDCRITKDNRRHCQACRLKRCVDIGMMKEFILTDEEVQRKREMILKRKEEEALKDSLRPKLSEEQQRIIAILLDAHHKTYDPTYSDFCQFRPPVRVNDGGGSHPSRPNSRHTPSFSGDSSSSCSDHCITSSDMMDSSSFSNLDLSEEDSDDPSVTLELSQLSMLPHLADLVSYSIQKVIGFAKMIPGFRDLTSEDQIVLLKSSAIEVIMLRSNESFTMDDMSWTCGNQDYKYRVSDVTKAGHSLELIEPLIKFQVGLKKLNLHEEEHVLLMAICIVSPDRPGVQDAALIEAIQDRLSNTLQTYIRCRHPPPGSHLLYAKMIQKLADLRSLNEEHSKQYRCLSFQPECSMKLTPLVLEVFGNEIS

N[C@@H](Cc1cc(I)c(O)c(I)c1)C(=O)O
not listed: [8] | [9] | [10]
inactive: all other assays above

COc1ccc(C)cc1
not listed: [8] | [9] | [10]
inactive: all other assays above

CCCCCCCCCCCCCCCCCC(=O)OCC(CC)CCCC (stereo not drawn)
not listed: [8] | [9] | [10]
inactive: all other assays above

CN=C(N)NC(=O)Nc1c(C)cccc1C
not listed: [9] | [10]
inactive: all other assays above

Cc1c[nH]c2ccccc12
inactive: [1] | [2] | [3] | [4] | [5] | [6]

BrC(Br)C(Br)Br
not listed: [9] | [10]
inactive: all other assays above

Cc1ccc(S(=O)(=O)NC(=O)NC2CCCCC2)cc1
inactive: [1] | [2] | [3] | [4] | [5] | [6]

CC(=O)OCCC1CCCCC1
not listed: [8] | [9] | [10]
inactive: all other assays above

CC(C)c1ccc(C#N)cc1
not listed: [9] | [10]
inactive: all other assays above

C/C(C=O)=C\c1ccccc1
not listed: [9] | [10]
inactive: all other assays above

CCCCCCC(O)CCCCCCCCCCC(=O)OC (stereo not drawn)
not listed: [8] | [9] | [10]
inactive: all other assays above

NC(=O)c1ccccc1[N+](=O)[O-]
inactive: [1] | [2] | [3] | [4] | [5] | [6]

CCOC(=O)Oc1ccc(CCNC(=O)[C@H](CCSC)NC(C)=O)cc1OC(=O)OCC
inactive: [1] | [2] | [3] | [4] | [5] | [6]

CCCCOC(=O)CCCCC(=O)OCCCC
not listed: [9] | [10]
inactive: all other assays above

Cc1cccc2sc(N)nc12
not listed: [9] | [10]
inactive: all other assays above

CCOCCC(=O)OCC
not listed: [8] | [9] | [10]
inactive: all other assays above

O=C1OC[C@H](Cc2cccc(O)c2)[C@H]1Cc1cccc(O)c1
not listed: [8] | [9] | [10]
inactive: all other assays above

CC(C)(C(=O)c1cccnc1)c1cccnc1
not listed: [9] | [10]
inactive: all other assays above

O=C(C(=O)c1ccco1)c1ccco1
not listed: [9] | [10]
inactive: all other assays above

CC1CCCC(=O)C1=O (stereo not drawn)
not listed: [9] | [10]
inactive: all other assays above

O=C1CC[C@@H](C(=O)O)N1
not listed: [9] | [10]
inactive: all other assays above

CC(C)COC(=O)COc1cc(Cl)c(Cl)cc1Cl
inactive: [1] | [2] | [3] | [4] | [5] | [6]

COc1cc(NC(C)CCCN)c2ncccc2c1 (stereo not drawn)
not listed: [3] | [9] | [10]
inactive: all other assays above

CCN(CC)CCOC(=O)C(c1ccccc1)c1ccccc1
not listed: [3] | [8]
inactive: all other assays above

CNCc1ccc(NC(=O)c2c[nH]c3c2C(=O)CCC3)cc1
not listed: [9] | [10]
inactive: all other assays above

CCCOC(=O)c1c(Cl)c(Cl)c(Cl)c(Cl)c1C(=O)OCCC
not listed: [5] | [9] | [10]
inactive: all other assays above

CN1C(CSCC(F)(F)F)Nc2cc(Cl)c(S(N)(=O)=O)cc2S1(=O)=O (stereo not drawn)
not listed: [4] | [9] | [10]
inactive: all other assays above

COc1cc(C(C)=O)ccc1OCCCN1CCC(c2noc3cc(F)ccc23)CC1
inactive: [1] | [2] | [3] | [5] | [6] | [8]

Nc1c(Cl)cc(Cl)cc1[N+](=O)[O-]
inactive: [1] | [2] | [3] | [5] | [6] | [7]

NC(=O)CCCCC(N)=O
not listed: [9] | [10]
inactive: all other assays above

c1ccc(CNc2ncnc3c2ncn3C2CCCCO2)cc1 (stereo not drawn)
not listed: [3] | [5] | [8]
inactive: all other assays above

CCCCOCCOC(=O)c1cccnc1
inactive: [1] | [2] | [3] | [4] | [6]
